In PubChem BioAssay (NCI):
Compounds without any hit were thinned out: in the full panel of roughly 79,000, 15% have a hit. Cut-off read from the data, not from the text of the source: active = growth inhibition above about 70%; inactive = the rest.

Key:
[1] = NCI Yeast Anticancer Drug Screen. Data for the rad50 strain (AID 155);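 note: 0% = growth of vehicle-only cultures of the same strain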; settings: S. cerevisiae rad50 strain growth inhibition; at 50.0 µM; stronger effect = higher value
In short: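 Vehicle-treated cultures provide the reference for the growth inhibition reported for compound-exposed, repair-deficient yeast.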

[2] = NCI Yeast Anticancer Drug Screen. Data for the mec2-1 strain (AID 157); settings: S. cerevisiae mec2-1 strain, at 50.0 µM, stronger effect = higher value
In short: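 Compounds were applied to mec2-1 yeast cells. Their growth was then compared with that of vehicle-treated cultures to give growth inhibition.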

[3] = NCI Yeast Anticancer Drug Screen. Data for the sgs1 mgt1 strain (AID 161);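 note: 0% = growth of cultures given vehicle only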; settings: S. cerevisiae sgs1 mgt1 strain, at 50.0 µM, stronger effect = higher value
In short: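 This yeast growth screen uses a strain with defined DNA-repair lesions; compound-treated growth is compared with vehicle-treated growth.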

[4] = NCI Yeast Anticancer Drug Screen. Data for the cln2 rad14 strain (AID 165);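 note: 0% = growth equal to vehicle treated cultures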; settings: S. cerevisiae cln2 rad14 strain, at 50.0 µM, stronger effect = higher value
In short: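 Strain: cln2 rad14 yeast, altered in cell cycle control and DNA damage repair. Read-out: growth inhibition vs vehicle.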

[5] = NCI Yeast Anticancer Drug Screen. Data for the bub3 strain (AID 167); settings: S. cerevisiae bub3 mutant strain, at 50.0 µM, stronger effect = higher value
In short: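 Mutant yeast screening strain plus compound; vehicle-treated cultures serve as the 0% inhibition reference.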

[6] = NCI Yeast Anticancer Drug Screen. Data for the mlh1 rad18 strain (AID 175); settings: S. cerevisiae mlh1 rad18 strain growth inhibition; at 50.0 µM; stronger effect = higher value
In short: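 A repair-deficient yeast strain is exposed to test compound, and growth is scored relative to vehicle-treated controls.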

Measured: growth inhibition

CCN(CC)c1ccc2cc(C(=O)NC(=O)Oc3ccccc3)c(=O)oc2c1
inactive: [1] 25.1% | [2] -5.5% | [3] -6.05% | [4] 25.1% | [5] -3.2% | [6] 9.35%

O=C(O)CC(/C=C\C(=O)C(=O)O)=C\O
inactive: [1] -6.6% | [2] -6.4% | [3] -11.6% | [4] 3.6% | [5] 4.15% | [6] -10.2%

O=C1c2cc(Cl)ccc2-c2ccc(N=Cc3ccccc3Cl)cc21
inactive: [1] 1.65% | [2] -1.55% | [3] -7.8% | [4] -89.5% | [5] 34.1% | [6] -1.35%
